PubChem BioAssay (NCI)
This is part of a sample that, as a whole, favours compounds with a hit. Of some 83,000 tested, about 20% had one in any assay.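 Cell lines were cultured in 96-well plates, exposed to a single compound concentration, and assessed for percent growth 48 hours later.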 A number with no mark means an inactive call. Activity calls are given as the source filed them. The calls were made as follows: active = growth percent below 10; inactive = the rest.

Legend:
Test in all cases: NCI-60 one-dose screen, 48 h (100 = growth as untreated, 0 = no growth, -100 = all killed)
Conditions in all cases: 10 µM unless noted
HCT-15 colon = tested on: HCT-15 colon
HT29 colon = tested on: HT29 colon
SNB-75 CNS = tested on: SNB-75 CNS
SNB-19 CNS = tested on: SNB-19 CNS
U251 CNS = tested on: U251 CNS
PC-3 prostate = tested on: PC-3 prostate
SK-MEL-5 melanoma = tested on: SK-MEL-5 melanoma
UACC-62 melanoma = tested on: UACC-62 melanoma
LOX IMVI melanoma = tested on: LOX IMVI melanoma
SK-MEL-28 melanoma = tested on: SK-MEL-28 melanoma

Structure (SMILES) | growth (HCT-15 colon) | growth (HT29 colon) | growth (SNB-75 CNS) | growth (SNB-19 CNS) | growth (U251 CNS) | growth (PC-3 prostate) | growth (SK-MEL-5 melanoma) | growth (UACC-62 melanoma) | growth (LOX IMVI melanoma) | growth (SK-MEL-28 melanoma)
O=C(/C=C/C=C/c1csc(Br)n1)NO | 94.5% | 94.5% | 75.6% | 94.4% | 98.6% | 84.8% | 96% | 84.8% | -31.7% (active) | 102%
COc1ccc(N2CCN(C3=C(Cl)C(=O)c4ncccc4C3=O)CC2)cc1 | 17.1% | 87.3% | 85.2% | 94.7% | 90.9% | 68.1% | 95% | 69.3% | 21% | 78.3%
Cc1ccc2c(n1)C(=O)C(Cl)=C(Nc1cc(C(F)(F)F)cc(C(F)(F)F)c1)C2=O | 6.82% (active) | 102% | 98.3% | 90.6% | 85.2% | 80.5% | 77% | 79.9% | 66.2% | 88.7%
FC(F)(F)c1cc(Br)cc(-c2cc(-c3ccc4c(c3)OCCO4)[nH]n2)c1 | 15.7% | 6.74% (active) | 5.38% (active) | 34.3% | 23.1% | 37% | 17.9% | 40.2% | 19% | 68.3%
CC[C@]12C=CCN3CC[C@@]4(c5ccc(OC)cc5N(C)[C@H]4[C@@](O)(C(=O)OC)[C@@H]1OC(=O)CCN1CCc4ccccc4C1)[C@@H]32 | 84.8% | 99% | 66.9% | 91.9% | 87.5% | 70.1% | 98.2% | 99% | 88.5% | 95%
O=[N+]([O-])c1ccc(NC(=S)NNC(=S)Nc2ccc(Br)cc2)cc1 | 42.1% | 95% | 121% | 98.6% | 88.4% | 75.3% | 92.7% | 48.5% | 60.9% | 102%
O=C1/C(=C/c2cc(F)cc(F)c2)Cc2cc3c(cc21)OCO3 | 27.2% | 22.1% | 6.56% (active) | 49.7% | 43.4% | 25.3% | 23.6% | 24.3% | 38.5% | 57.8%
COC(=O)N1CCN(CCNCc2ccc(NC(=O)c3ccc(C)c(C#Cc4cnc5cccnn45)c3)cc2C(F)(F)F)CC1 | 6.88% (active) | 17.3% | 17.4% | 59.6% | 36.2% | 25.5% | -75.2% (active) | 39.3% | -79.5% (active) | 12%
O=C1C(N2CCN(c3ccccc3)CC2)=C(Cl)C(=O)c2ncccc21 | 20.3% | 106% | 83.7% | 81.5% | 79.5% | 71.9% | 95.1% | 61.8% | 10.4% | 83%
OCC(Nc1ncnc2ccc(-c3cnc4cnccn34)cc12)c1ccccc1 (stereo not given) | 92.3% | 83.5% | 85.6% | 70.6% | 88.5% | 79.9% | 37.5% | 74.1% | 85.2% | 97.8%
O=C(/C=C/c1cccc(F)c1)c1cccc(OCCCCOc2cccc(C(=O)/C=C/c3cccc(F)c3)c2)c1 | 97.6% | 106% | 102% | 94% | 105% | 97.6% | 98.6% | 94.8% | 95.2% | 105%
CC(Nc1ncnc2ccc(-c3cnc4cnccn34)cc12)c1ccccc1 (stereo not given) | 67.7% | 71.1% | 80.9% | 56.8% | 76.1% | 63.8% | 18.1% | 53.9% | 58.1% | 78.7%
CN(C)CCNc1ccc2ncc(C#Cc3cncc(C(=O)Nc4ccc(CN5CCN(C)CC5)c(C(F)(F)F)c4)c3)n2n1 | 34.7% | -13% (active) | -93.4% (active) | 1.59% (active) | 23.8% | 2.27% (active) | 74.6% | 60.2% | -88.6% (active) | 75%
CC1(C)CC[C@]2(C(=O)NCCCCCCN(CCCN)CCCN)CC[C@]3(C)C(=CC[C@@H]4[C@@]5(C)CC[C@H](O)C(C)(C)[C@@H]5CC[C@]43C)[C@@H]2C1 | 105% | 110% | 95.5% | 96.5% | 94% | 103% | 101% | 88.1% | 98.1% | 107%
Cn1c2nc3ccccc3c-2cc2ccccc21 | 25% | 30.2% | 82.3% | 45.5% | 41.7% | 46.2% | 31.2% | 46.2% | 18.9% | 76.1%
COc1ccc(/C=N/NC(=O)CSc2nc(-c3cnccn3)cc(-c3cccs3)c2C#N)cc1 | 87.3% | 8.86% (active) | 77.3% | 57.8% | 68.1% | 72.9% | 72.5% | 59.4% | 45.7% | 77%
Cn1cc(-c2cc3ncnc(Nc4ccc(CC(=O)Nc5nc(C(C)(C)C)cs5)cc4)c3s2)cn1 | 26.6% | 49.9% | 50.9% | 94.5% | 66% | 41.4% | 53% | 40.3% | 26.3% | 68.9%
C#C[C@]1(O)CC[C@H]2[C@@H]3CC=C4c5sc(N(C)c6ccccc6)nc5CC[C@]4(C)[C@H]3CC[C@@]21C | 27.8% | -3.51% (active) | 99.8% | 91.3% | 60.6% | 59.1% | 87.3% | 77% | 67.8% | 76.9%
CCN(CC)c1ccc(/C=N/NC(=O)c2ccc(S(N)(=O)=O)cc2)c(O)c1 | 20.9% | 25.4% | 47.8% | 29.9% | 20.8% | 34.9% | -7.45% (active) | -3.75% (active) | 0.484% (active) | 20.6%
O=C(/C=C/c1cccc(Br)c1)c1cccc(OCCCCOc2cccc(C(=O)/C=C/c3cccc(Br)c3)c2)c1 | 108% | 117% | 96.8% | 94.3% | 105% | 104% | 99.4% | 98.3% | 96.6% | 110%
CC(C)(C)Nc1nc2c(OCCc3ccccc3)cccn2c1-c1ccc([N+](=O)[O-])cc1 | 15.8% | 52.3% | 88.1% | 78.4% | 62.6% | 49.1% | 74.8% | 57.5% | 54.7% | 76.2%
Cc1ccc2c(n1)C(=O)C(Cl)=C(Nc1ccc(C(C)C)cc1)C2=O | -60.1% (active) | 102% | 109% | 75.4% | 70.2% | 54% | 37.3% | 86.3% | -66.3% (active) | 6.95% (active)
CCN1CCN(c2ccc(NC(=O)Nc3ccc4c(ccn4-c4ccnc(C(=O)NC)c4)c3)cc2C(F)(F)F)CC1 | 9.57% (active) | -44.5% (active) | 43.7% | 81% | 44.7% | 52.6% | 67.4% | 92.8% | -87.7% (active) | -81% (active)
Cc1nc(N)sc1-c1csc(Nc2ccc(C(F)(F)F)cc2)n1 | 7.03% (active) | -27.6% (active) | 56.5% | 47.3% | 53.3% | 36.5% | -43% (active) | 22.2% | 6.07% (active) | 42.1%
C#Cc1nc(/C=C\CCCCCCC(=O)NO)cs1 | 65.6% | 55% | -57.7% (active) | 71.6% | 70.6% | 66.9% | 31.9% | 31.2% | -82% (active) | 54.1%
